High-throughput results from PubChem BioAssay.
SKKanGAS inh = blocks kanamycin growth of S. pyogenes SKKanGAS strain; AID 1662; BacTiter-Glo, 6 h; inhibition, % at 7.5 µM; actives 1.3% (n = 300,000);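 active = mean replicate score, as percent of positive control median, at least 50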;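 also: strain carries kanamycin resistance gene driven by streptokinase promoter and grows in 40 µg/ml kanamycin; loss of luminescence reflects streptokinase promoter inhibition or plain growth inhibition; 0% = median of DMSO wells and 100% = positive control at its reference dose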
PfHsp90 yeast 2 = inhibits growth of yeast expressing Plasmodium falciparum Hsp90. S. cerevisiae expressing PfHsp90, BacTiter-Glo ATP, 48 h; yeast lacking PDR1 and PDR3 efflux regulators. inhibition, % at 9.4 µM. actives 0.32% (n = 310,000);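 active = every replicate shows inhibition above about 80%, whatever the replicate mean, limit read from the data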;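 also: 0% = DMSO neutral controls and 100% = 20 µM radicicol positive controls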
EBI2 antag = EBI2 (human) antagonism | P32249 | EBI2 beta-arrestin recruitment, luminescence, 7a,25-OHC stimulated | inhibition, % at 5 µM | actives 0.81% (n = 360,000); in the data active = inhibition above about 38%;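 also: enzyme fragment complementation signal reports receptor beta-arrestin coupling in cells; 0% = agonist plus DMSO wells and 100% = wells without agonist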
Target sequence (P32249 whole entry, looked up, the tested form may be a part): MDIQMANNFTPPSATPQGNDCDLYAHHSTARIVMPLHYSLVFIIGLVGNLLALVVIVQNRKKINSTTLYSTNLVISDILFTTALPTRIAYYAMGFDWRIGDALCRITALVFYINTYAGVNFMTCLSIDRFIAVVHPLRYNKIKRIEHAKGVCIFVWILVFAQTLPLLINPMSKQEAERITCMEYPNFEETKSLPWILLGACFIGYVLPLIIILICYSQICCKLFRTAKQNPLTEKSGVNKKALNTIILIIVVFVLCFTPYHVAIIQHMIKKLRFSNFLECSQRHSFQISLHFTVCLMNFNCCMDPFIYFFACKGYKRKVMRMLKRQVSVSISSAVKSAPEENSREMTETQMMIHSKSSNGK
tim23-1 inh = tim23-1 yeast growth inhibition | S. cerevisiae tim23-1 growth, BacTiter-Glo luminescence, 24 h | inhibition, % at 20 µM | actives 1.3% (n = 330,000) | AID 463212;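 active = growth inhibition of the mutant yeast at or above 50%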;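 also: temperature-sensitive mutant grown at 25 °C; plate controls were DMSO-treated mutant yeast for no effect and medium wells lacking yeast for full effect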
tim10-1 inh = inhibits growth of tim10-1 mutant yeast. S. cerevisiae tim10-1 ts strain growth, BacTiter-Glo, 24 h. inhibition, % at 20 µM. actives 2.2% (n = 330,000);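 active = inhibition of at least 40%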;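 also: mutant grown at 25 °C; 0% = DMSO wells with yeast and 100% = wells holding no yeast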
TIM10 inh = growth inhibitors of TIM10 yeast strain; S. cerevisiae TIM10 strain growth, BacTiter-Glo luminescence, 24 h; inhibition, % at 10 µM; actives 1.4% (n = 330,000); AID 463195;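 active = inhibition of 40% or more at the single tested concentration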;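 also: wild-type TIM10 isogenic control strain grown at permissive 25 °C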
tim10-1 confirm = tim10-1 yeast growth inhibition, confirmed; shares compounds with tim10-1 inh; S. cerevisiae tim10-1 ts strain growth, BacTiter-Glo, 24 h; inhibition, % at 20 µM; actives 56% (n = 7,400);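 active = inhibition of yeast growth at or above a set limit in either of two repeat tests at 20 µM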;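 also: tim10-1 mutant grown at permissive 25 °C to find synthetic lethal compounds; 0% = DMSO yeast wells and 100% = medium wells without yeast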
TIM10 conf = confirmation of TIM10 yeast growth inhibitors | inhibition, % at 10 µM | shares compounds with TIM10 inh | S. cerevisiae tim10 strain growth, BacTiter-Glo luminescence, 24 h | AID 463215 | actives 63% (n = 4,600);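 active = inhibition of yeast growth at or above a set limit in either of two replicates at 10 µM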;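 also: this counterscreen used the strain with wild-type TIM10; 0% = yeast with DMSO and 100% = medium wells lacking yeast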
Numbers without * were called inactive; / = no result shown. Hits are enriched below; roughly 4.7% of the tested compounds scored in any of these assays.

SMILES	SKKanGAS inh	PfHsp90 yeast 2	EBI2 antag	tim23-1 inh	tim10-1 inh	TIM10 inh	tim10-1 confirm	TIM10 conf
O=C(NCc1cccs1)C1C(=O)Nc2ccccc2C(=O)N1Cc1ccccc1 (configuration not stated)	/	/	1.8	/	/	/	/	/
O=C(N/N=C/c1ccc([N+](=O)[O-])o1)c1cc(-c2ccncc2)nc2ccccc12	7.9	46.8	0.1	8.0	21.2	1.2	/	/
COC(=O)c1ccccc1NC(=S)NC(=O)COc1ccccc1Cl	17.4	/	-15.1	34.5	41.8*	42.3*	24.1	31.8
Cc1cc(C)c(C(=O)/C=C/c2cccc3ccccc23)c(=O)[nH]1	-2.2	-1.1	-16.6	37.0	43.3*	40.7*	38.3*	-18.6
CCN(CC)CCOc1cc2c(nn1)Oc1ccccc1N2C	3.1	13.2	-9.4	24.8	11.0	14.3	/	/
CCCCC(CC)C(=O)O (configuration not stated)	/	3.3	9.3	-3.6	-6.0	8.6	/	/
COc1ccc(C(NC(C)=O)c2ccc3cccnc3c2O)c(OC)c1 (configuration not stated)	11.7	/	-9.9	-11.1	14.1	0.9	/	/
C/C(=N\NC(=O)c1cc2c(s1)CCC(C)C2)c1ccc[nH]1 (configuration not stated)	/	0.3	3.8	-1.6	7.5	8.0	/	/
Cc1onc(-c2ccccc2Cl)c1C(=O)O/N=C(\N)c1ccc([N+](=O)[O-])o1	5.2	-10.6	0.3	39.3	49.2*	44.2*	28.1	44.0*
CC(=O)Oc1ccc2c(=O)c(Oc3ccccc3)coc2c1OC(C)=O	8.0	5.1	4.1	3.2	-1.2	14.7	/	/
Cc1sc(NC(=O)COc2ccccc2)c(C#N)c1-c1ccccc1	5.7	1.7	3.4	5.3	12.6	6.3	/	/
C=CCc1c(C)nc(-c2ccccc2)nc1Nc1ccccc1O	-11.0	3.2	16.5	39.4	46.8*	63.5*	54.1*	54.2*
Cc1cc(N2CCN(S(=O)(=O)c3ccc4ccccc4c3)CC2)n2ncnc2n1	-8.0	-22.9	1.9	5.9	12.2	20.9	/	/
CCOC(=O)CSC1=NC(=O)/C(=C\c2ccc(OC(C)=O)cc2)S1	-4.4	4.8	-14.6	46.0	69.0*	51.2*	68.8*	62.8*
CC(C)(C)c1ccc(/C=C2\CCn3c2nc2cc(C(=O)O)ccc2c3=O)cc1	43.9	-13.0	-0.1	33.0	-17.5	4.4	/	/
Cn1nc(Cc2cccc3ccccc23)c(C#N)c1N	-2.3	-14.2	-5.0	8.3	-2.6	-3.7	/	/
CC1CCN(C2CCN(S(=O)(=O)c3ccc(C(F)(F)F)cc3)CC2)CC1	0.5	26.1	4.4	0.3	-35.2	-28.0	/	/
N/C(=N\OC(=O)CC1CCCCC1)c1ccc(Cl)cc1	3.8	/	2.1	25.5	42.2*	44.0*	56.8*	34.3*
CC(C)Cn1c(N)c(C(=O)COC(=O)[C@@H]2CCCN2C(=O)c2cccs2)c(=O)n(C)c1=O	-10.0	-17.7	-3.7	23.1	5.9	-2.1	/	/
COc1ccc(C(=O)Nc2cc(C(=O)c3ccccc3)c(C)oc2=O)cc1	-2.9	117.1*	6.6	44.7	66.0*	60.2*	70.2*	43.0*
Cc1cccc(CC(=O)NCCS(=O)(=O)N2CCN(c3ccccc3)CC2)c1	/	/	-2.9	/	/	/	/	/
O=C(COc1ccccc1)Nc1nnc(-c2ccc(Cl)cc2)o1	43.5	-36.7	-9.7	25.2	19.1	11.5	/	/
CCn1c2c(c3cc(Br)ccc31)CCC/C2=N\O	5.2	-7.4	-13.0	29.1	65.6*	53.9*	39.3*	33.9*
Cc1ccccc1OCC(=O)N/N=C/c1ccc([N+](=O)[O-])o1	2.9	-12.3	13.0	45.5	44.6*	41.6*	35.1*	22.8
N#CC(C#N)=C1NC2(CCCCC2)Cc2ccccc21	-6.5	-23.6	4.3	12.5	20.0	23.7	/	/
SMILES	SKKanGAS inh	PfHsp90 yeast 2	EBI2 antag	tim23-1 inh	tim10-1 inh	TIM10 inh	tim10-1 confirm	TIM10 conf
COC(=O)/C(N=Nc1cccc(C(F)(F)F)c1)=C(\C)O	-4.7	-19.3	3.1	14.8	25.8	8.0	/	/
O=C(N/N=C/c1ccco1)c1cc(C2CC2)[nH]n1	-2.2	12.9	-5.7	6.5	1.5	4.8	/	/
CC(=O)C(Sc1nc(N(C)C)nc(N(C)C)n1)C(=O)Nc1ccccc1 (configuration not stated)	-10.0	6.0	8.0	27.8	40.0*	96.7*	23.2	15.9
Cc1cc(NC(=O)COC(=O)C(Nc2ccc(C(F)(F)F)cc2Cl)C(C)C)no1 (configuration not stated)	28.6	15.3	15.7	42.9	52.6*	50.0*	23.2	43.4*
CCC(=O)N1CCc2cc(S(=O)(=O)N3CCN(c4ccccn4)CC3)ccc21	3.1	-3.2	-5.4	22.6	42.8*	43.8*	37.2*	1.8
CCn1c(=O)c2[nH]c(SC)nc2n(CC)c1=O	/	/	-3.8	/	/	/	/	/
O=C(N/N=C/c1cccnc1)c1cc(-c2ccc(Cl)cc2)nc2ccccc12	-1.4	17.3	18.1	36.8	18.3	15.5	/	/
CC(=O)c1cccc(NC(=O)c2cccc3ccccc23)c1	-4.7	17.3	-1.9	29.9	23.3	11.9	/	/
COc1ccc(C(=O)/C(=C\c2ccco2)N2C=CC=CC2=C(C#N)C#N)cc1	-0.1	13.0	54.0*	31.0	52.5*	59.5*	40.8*	52.8*
CC(C)Nc1nnc(Sc2ccc(Cl)cc2[N+](=O)[O-])s1	-5.3	43.9	-7.0	47.7	79.4*	69.1*	72.2*	7.8
CCOc1c(OC(C)=O)ccc(/C=C2\N=C(SCC)SC2=O)c1[N+](=O)[O-]	-3.3	20.6	-3.6	36.8	50.0*	44.8*	46.0*	30.6*
COc1nnc(-c2ccc(N3CCCCC3)c(N)c2)c2ccccc12	8.2	3.0	1.4	48.9	44.4*	49.1*	35.9*	39.8*
COc1ccc(OCCCC(=O)OCC(=O)c2ccc3c(c2)NC(=O)CO3)cc1	-2.1	16.8	-6.8	-3.7	11.4	6.2	/	/
COc1ccc(C(=O)/C=C/c2ccc(OC3CSC3)cc2)cc1OC	-3.2	10.3	20.5	29.8	42.3*	41.7*	28.3	9.7
Cc1cc2nc(C)n(CCCNC(=O)Nc3cccc4ccccc34)c2cc1C	-1.3	/	5.9	16.3	13.7	16.8	/	/
C=C1CCC[C@]2(C)C[C@H]3OC(=O)C(CN4CC(C)OC(C)C4)[C@H]3C[C@@H]12 (some centres not stated)	-4.7	7.6	-3.8	42.9	42.5*	40.1*	31.2*	36.8*
O=C1OC(c2ccc(F)cc2)=C/C1=C\c1ccc([N+](=O)[O-])o1	68.4*	/	/	-142.3	71.3*	63.8*	41.0*	59.2*
CCN1/C(=C/c2ccc3cc(C)ccc3[n+]2CC)Sc2ccccc21	/	92.0*	5.8	35.0	65.3*	65.6*	44.5*	75.2*
CCCCOC(=O)/C(=C\c1ccc([N+](=O)[O-])o1)NC(=O)c1ccccc1	16.7	-6.1	-7.0	25.5	40.4*	45.3*	40.0*	17.9
